Some test systems named below: NCI-H23 lung; NCI-H226 lung; NCI-H322M lung; HOP-62 NSCLC; NCI-H460 lung; HOP-92 NSCLC; NCI-H522 lung; A549/ATCC NSCLC; 786-0 renal; COLO 205 colon; DU-145 prostate; K-562 leukemia; MALME-3M melanoma; MDA-MB-231 breast; RXF 393 renal; SF-268 CNS; SF-295 CNS; SF-539 CNS; UACC-257 melanoma; M14 melanoma.
Common to all, as to assay: NCI-60 one-dose screen, 48 h (100 = growth as untreated, 0 = no growth, -100 = all killed)
What all share (conditions): 10 µM unless noted

The panel holds about 83,000 compounds, 20% with a hit somewhere; the sample as a whole holds those more often.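 Testing used 96-well plates and a 48-hour single-concentration exposure. Example: -40 means 40% of the starting cells died.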 Active and inactive are the calls of the source. How the source made its calls: active means growth percent below 10; inactive means the rest.

`COc1ccc(/C=N/NC(=O)c2c(N)nn(C)c2Nc2ccccc2)cc1Oc1ccccc1`: the growth in the test with NCI-H23 lung is 90.4% (inactive); in the test with NCI-H226 lung it was 91.9% (inactive); with NCI-H322M lung, 89.4% (inactive); with HOP-62 NSCLC it was 96.5% (inactive); in the test on NCI-H460 lung, 102% (inactive); in the test on HOP-92 NSCLC, 51.3% (inactive). Also, the growth in the test with NCI-H522 lung is 93.8% (inactive); with A549/ATCC NSCLC, 89.1% (inactive); in the test on 786-0 renal, 101% (inactive); in the test on COLO 205 colon it was 117% (inactive); in the test with DU-145 prostate it was 101% (inactive); with K-562 leukemia, 88% (inactive). Moreover, the growth is 91.1% (inactive) in the test on MALME-3M melanoma; 94.9% (inactive) with MDA-MB-231 breast; 87.1% (inactive) with RXF 393 renal; 94% (inactive) in the test with SF-268 CNS; 90.4% (inactive) in the test on SF-295 CNS; 95.7% (inactive) in the test with SF-539 CNS. Further, the growth is 96.9% (inactive) in the test on UACC-257 melanoma and 101% (inactive) with M14 melanoma.
Consider `Cn1c(SCC(=O)c2ccc(Br)cc2)nc2ccccc2c1=O`, for which the growth with NCI-H23 lung was 85.3% (inactive); in the test with NCI-H226 lung, 90.7% (inactive); in the test on NCI-H322M lung, 95.8% (inactive); with HOP-62 NSCLC it was 105% (inactive); in the test on NCI-H460 lung, 102% (inactive); in the test on HOP-92 NSCLC, 91.3% (inactive). Also, the growth with NCI-H522 lung was 86.4% (inactive); in the test on A549/ATCC NSCLC, 96.3% (inactive); in the test with 786-0 renal, 91.2% (inactive); in the test with COLO 205 colon it was 121% (inactive); in the test on DU-145 prostate, 97.8% (inactive); with K-562 leukemia it was 85.2% (inactive). For the same compound, the growth is 111% (inactive) with MALME-3M melanoma; 94.9% (inactive) with MDA-MB-231 breast; 115% (inactive) in the test with RXF 393 renal; 97.5% (inactive) in the test with SF-268 CNS; 97.6% (inactive) in the test on SF-295 CNS; 97.3% (inactive) in the test with SF-539 CNS. The growth with UACC-257 melanoma was 108% (inactive); with M14 melanoma it was 96.6% (inactive).
With `C#Cc1nc(/C=C/CCCCCCC(=O)NO)cs1`, the growth in the test with NCI-H23 lung is -34.2% (active); in the test with NCI-H226 lung, 87.6% (inactive); in the test with NCI-H322M lung, 85.2% (inactive); in the test on HOP-62 NSCLC it was 73.4% (inactive); in the test on NCI-H460 lung it was 51.8% (inactive); in the test with HOP-92 NSCLC it was -52.3% (active). The growth in the test with NCI-H522 lung was -61.4% (active); in the test on A549/ATCC NSCLC, 61.6% (inactive); with 786-0 renal, -87.8% (active); with COLO 205 colon, 81.8% (inactive); with DU-145 prostate, 23.8% (inactive); with K-562 leukemia, 13.1% (inactive). For the same compound, the growth in the test with MALME-3M melanoma is 22% (inactive); in the test on MDA-MB-231 breast, -31% (active); in the test on RXF 393 renal, -6.54% (active); in the test on SF-268 CNS, 83.2% (inactive); in the test with SF-295 CNS, 82.5% (inactive); in the test on SF-539 CNS, -89.4% (active). Further, the growth was 56.6% (inactive) in the test on UACC-257 melanoma and 62.4% (inactive) in the test with M14 melanoma.
Regarding `C(=N\Nc1nc(N/N=C/c2ccc3c(c2)OCO3)nc(N2CCCCC2)n1)/c1ccc2c(c1)OCO2`, the growth was 101% (inactive) in the test on NCI-H23 lung; 101% (inactive) in the test with NCI-H226 lung; 98.5% (inactive) with NCI-H322M lung; 123% (inactive) in the test on HOP-62 NSCLC; 90.6% (inactive) in the test on NCI-H460 lung; 96% (inactive) in the test with HOP-92 NSCLC. Moreover, the growth in the test with NCI-H522 lung was 91.9% (inactive); in the test with A549/ATCC NSCLC it was 91.4% (inactive); in the test on 786-0 renal it was 86.6% (inactive); in the test on COLO 205 colon, 85.9% (inactive); in the test with DU-145 prostate, 99.8% (inactive); in the test with K-562 leukemia, 41.1% (inactive). The growth was 120% (inactive) in the test with MALME-3M melanoma; 90.7% (inactive) with MDA-MB-231 breast; 79.7% (inactive) in the test on RXF 393 renal; 100% (inactive) with SF-268 CNS; 77.8% (inactive) with SF-295 CNS; 87.6% (inactive) in the test with SF-539 CNS. In addition, the growth in the test with UACC-257 melanoma is 108% (inactive); with M14 melanoma, 97.3% (inactive).
For the compound `Cc1ccc(/C=N/Nc2nc(Nc3ccccc3)nc(Nc3ccc(S(N)(=O)=O)cc3)n2)cc1`, the growth was 76.7% (inactive) with NCI-H23 lung; 79.3% (inactive) with NCI-H226 lung; 90.8% (inactive) with NCI-H322M lung; 86.8% (inactive) with HOP-62 NSCLC; 54.7% (inactive) with NCI-H460 lung; 112% (inactive) in the test with HOP-92 NSCLC. Also, the growth was 89.5% (inactive) in the test on NCI-H522 lung; 83.2% (inactive) in the test with A549/ATCC NSCLC; 46.9% (inactive) in the test with 786-0 renal; 83.9% (inactive) in the test with COLO 205 colon; 65.1% (inactive) in the test with DU-145 prostate; 56.8% (inactive) in the test on K-562 leukemia. Further, the growth in the test with MALME-3M melanoma is 91.8% (inactive); in the test with MDA-MB-231 breast, 73.4% (inactive); in the test with RXF 393 renal, -2.59% (active); in the test with SF-268 CNS, 87.1% (inactive); with SF-295 CNS it was 57.7% (inactive); in the test on SF-539 CNS, 44.7% (inactive). Besides, the values for the growth with UACC-257 melanoma and in the test with M14 melanoma were 101% (inactive) and 72.8% (inactive), respectively.
For `N#C/C(=C\c1cccc2c1OCO2)C(=O)Nc1sc2c(c1C#N)CCCC2`, the growth was 102% (inactive) in the test on NCI-H23 lung; 95.8% (inactive) with NCI-H226 lung; 89.1% (inactive) in the test with NCI-H322M lung; 96.8% (inactive) with HOP-62 NSCLC; 110% (inactive) in the test on NCI-H460 lung; 101% (inactive) in the test on HOP-92 NSCLC. Also, the growth in the test on NCI-H522 lung was 94.2% (inactive); in the test on A549/ATCC NSCLC it was 104% (inactive); in the test on 786-0 renal it was 99.6% (inactive); with COLO 205 colon, 119% (inactive); in the test on DU-145 prostate, 111% (inactive); with K-562 leukemia, 104% (inactive). Further, the growth in the test on MALME-3M melanoma was 105% (inactive); in the test on MDA-MB-231 breast it was 95.6% (inactive); with RXF 393 renal, 123% (inactive); with SF-268 CNS it was 103% (inactive); with SF-295 CNS, 97.2% (inactive); with SF-539 CNS it was 97% (inactive). Also, the growth is 110% (inactive) with UACC-257 melanoma and 97.5% (inactive) in the test with M14 melanoma.
In the case of `O=C(COc1ccc(/C=C2\C(=O)Nc3ccc(Cl)cc32)cc1)Nc1ccc(Cl)cc1`, the growth with NCI-H23 lung was 59.7% (inactive); with NCI-H226 lung it was 74% (inactive); in the test with NCI-H322M lung, 74.3% (inactive); with HOP-62 NSCLC, 63.2% (inactive); with NCI-H460 lung, 23.7% (inactive); with HOP-92 NSCLC it was 93.5% (inactive). The growth is 45.3% (inactive) with NCI-H522 lung; 57% (inactive) with A549/ATCC NSCLC; 68.3% (inactive) in the test with 786-0 renal; 90.5% (inactive) in the test with COLO 205 colon; 53.7% (inactive) in the test with DU-145 prostate; 28.2% (inactive) with K-562 leukemia. In addition, the growth in the test with MALME-3M melanoma was 81.2% (inactive); in the test on MDA-MB-231 breast, 76.6% (inactive); in the test on RXF 393 renal, 75.4% (inactive); in the test with SF-268 CNS, 51.1% (inactive); in the test with SF-295 CNS it was 59.2% (inactive); with SF-539 CNS it was 75.3% (inactive). Besides, the figures for the growth in the test on UACC-257 melanoma and with M14 melanoma were 82.5% (inactive) and 7.47% (active), respectively.

For the origin of these results see PubChem BioAssay (NCI).
